# Compounds with a hit are over-represented: about 6.5% of the library has one in this group of screens.
# Vaccinia mCherry – vaccinia inhibition (mCherry reporter); Potency, µM (highest dose often 36.5 µM), without a hit: top-dose activity change, negative = inhibition, usual class: inhibitors; Vaccinia virus mCherry reporter infection, fluorescence; hit rate 0.63% among 310,000; calls by dose curve; tested in A549 cells; further: potency means the concentration at half of the fitted maximal effect; nearly all actives have a fitted effect of over 35% in size
# HCMV inh – inhibitors of human cytomegalovirus; activity change, negative = inhibition, % at 57.5 µM; HFF cells, HCMV-luciferase reporter, 72 h; hits give low values; hit rate 4.5% among 410,000; in the data active means activity change below about -60%; inconclusive means no clear call, values can overlap the other calls; inactive means above about -39%
#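 HFF cells seeded 16 h at 37C, treated with compounds, infected with luciferase-reporter HCMV at MOI 1 PFU/cell; luciferase read at 72 h post infection, normalized to buffer-only and Salinomycin controls.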
# FMDV inh – blocks foot and mouth disease virus. FMDV antiviral cell-based qHTS. Potency, µM (titrated, usually from 57.9 µM), without a hit: top-dose activity change, negative = inhibition, usual class: inhibitors. hit rate 1.2% among 410,000; calls by dose curve; tested in HEK293T cells; further: read-out not given here; potency means the concentration at half of the fitted maximal effect; nearly all actives have a fitted effect of over 45% in size
# Lassa entry inh – inhibitors of Lassa virus binding or cell entry; Lassa virus pseudotype entry inhibition, cell reporter; Potency, µM (titrated, usually from 37.9 µM), for inactives: at the top dose activity change, negative = inhibition, most hits filed as inhibitors; hit rate 1.2% among 300,000; AID 540256; calls by dose curve; tested in HEK293 cells; further: potency means the concentration at half of the fitted maximal effect; nearly all actives have a fitted effect of over 50% in size
# Vaccinia Venus – inhibitors of vaccinia virus (Venus reporter); Vaccinia virus Venus reporter expression, fluorescence; hit rate 0.46% among 330,000; Potency, µM (titrated, usually from 36.5 µM), inactives show at the highest dose activity change, negative = inhibition, usual class: inhibitors; calls by dose curve; tested in A549 cells; further: potency means the concentration at half of the fitted maximal effect; nearly all actives have a fitted effect of over 30% in size
# Marburg entry inh – Marburg virus entry inhibition; Marburg virus pseudotyped entry inhibition, cell reporter; Potency, µM (top dose mostly 37.8 µM), for inactives: top-dose activity change, negative = inhibition, actives largely listed as inhibitors; hit rate 1.8% among 300,000; calls by dose curve; tested in HEK293 cells; further: potency means the concentration at half of the fitted maximal effect
# * = called active by the depositor; i = inactive; ? = inconclusive; nt = no result given; [ ] = remark or other dose. On the % scale 0 is the no-effect control and ±100 the full control effect.
SMILES,Vaccinia mCherry,HCMV inh,FMDV inh,Lassa entry inh,Vaccinia Venus,Marburg entry inh
O=C(Nc1ccccn1)c1ccc(S(=O)(=O)N2CCCC2)cc1,-8.1%,16.8,35.6%,?,-12.2%,-0.2%[46.1 µM]
CCCCOc1ccc(-c2cc(C(=O)NNC(=S)NCC)c3ccccc3n2)cc1,nt,-92.7*,?,?,nt,1.46µM*
O=C(Nc1ccc(N2CCCCC2)c(Cl)c1)c1ccc2c(c1)OCCO2,-17.0%,-77.1*,3.9%,-24.1%,?,-24.6%[46.1 µM]
CCOc1ccc(NC(=S)NC(=O)c2cncc(Br)c2)cc1,i,-0.7,-9.4%,-7.9%,-14.3%,-2.5%[14.2 µM]
COCCC1CCCCN1Cc1nc(N2CCCCC2)c2cc(OC)c(OC)cc2n1 (stereo not given),-14.7%,nt,-3.3%,nt,-1.4%,nt
COc1ccc[n+](CC(=O)c2ccc(F)cc2)c1,-15.6%,nt,nt,nt,-7.1%,nt
Cc1ccc(OCCCCCCN2CCNCC2)c(Br)c1,-12.0%,-63.4*,-18.6%,?,-26.5%,12.6µM*
COc1ccc(N2CCN(C(CNC(=O)c3ccc(C)cc3)c3ccc4c(c3)OCO4)CC2)cc1 (stereo not given),-14.0%,-6.5,-18.3%,?,-24.3%,nt
COc1ccc2nc(N3C(=O)CNC3=S)sc2c1,i[7.34 µM],-68.6*,25.0%,-17.0%,0.2%[7.34 µM],?
COc1ccc2c(c1)-c1c(ssc1=S)C(C)(C)N2,-7.9%,-88.7*,nt,2.4%,-27.6%,4.6%
CCOc1ccc(NC(=O)CSC2=C(C#N)[C@H](c3ccc4c(c3)OCO4)CC(=O)N2)cc1,nt,nt,nt,nt,nt,5.3%[46.1 µM]
COc1ccc2c(c1)c(CC(=O)Nc1cccc(F)c1C)c(C)n2C(=O)c1ccc(Cl)cc1,-11.7%,-12.8,-3.4%,?,0.5%,-18.2%[46.1 µM]
CC(=O)/C=C/c1ccc2ccccc2n1,nt,-83.7*,?,?,?,?
COc1cccc(/C=N/Nc2ccc([N+](=O)[O-])cn2)c1O,1.12µM*,-98.2*,?,?,?,?
c1ccc(-c2cn3nc(-c4ccccc4)cnc3n2)cc1,i,29.6,5.4%,?,-11.9%,-4.1%
COc1cccc(CNC(=O)c2cnn(-c3ncc4c(n3)-c3ccccc3CCC4)c2C)c1OC,i,nt,43.3%,nt,-18.4%,nt
COc1cc(C=O)c([N+](=O)[O-])cc1OC,nt,nt,-12.2%,nt,nt,nt
NCC(=O)Nc1ccc(Cl)cc1C(=O)c1ccc[nH]1,?,-65.8*,-3.3%,nt,-16.4%,nt
CC1CCN(CCCNC(=O)c2ccc3c(Cl)c4c(nc3c2)CCCC4)CC1,-16.4%,?,-25.8%,?,0.2%,10µM*
COCc1ccc(C(=O)NC2CCCc3c2cnn3-c2ccc(C)c(C)c2)o1 (stereo not given),nt,-76.6*,?,nt,nt,nt
NC(=S)N/N=C/c1ccc(OC(=O)c2cccnc2)cc1,nt,0.0,-6.2%,nt,nt,nt
O=c1[nH]sc2ccccc12,-14.4%,-73.5*,-11.0%,-15.5%,-10.5%,?
CCc1nnc(NC(=O)C2CC(=O)N(CCc3ccccc3)C2)s1 (stereo not given),nt,114.4,13.5%,10.7%,nt,-3.8%
NNC(=S)NC1CCS(=O)(=O)C1 (stereo not given),i,20.5,-13.5%,4.0%,-14.6%,?
O=c1[nH]c2ccc(Cl)cc2c(-c2ccccc2)c1N1CCN(c2ccccn2)CC1,-4.7%,-2.0,8.1%,?,-18.3%,2.31µM*
COc1ccc([C@H]2c3cc(OC)c(OC)cc3C[C@@H](C)[C@@H]2C)cc1OC,nt,nt,-14.0%,nt,nt,nt

# Assay outcomes: PubChem BioAssay, National Center for Advancing Translational Sciences (NCATS)
